Only some compounds are listed: those with a hit (about 1.1% of all), similar ones and a draw of the others.
BJeLR viability = BJeLR cell viability loss | actives 0.17% (n = 300,000) | BJeLR (HRASV12) viability, CellTiter-Glo ATP luminescence, 48 h | inhibition, % (concentration not given with the values); in the data active = inhibition above about 50%
MazEF act = increases E. coli MazEF RNase cleavage of RNA; P0AE70; FAM/BHQ RNA-DNA oligo cleavage fluorescence, 5 h; activation, % at 20 µM; actives 0.32% (n = 350,000); AID 504720; in the data active = activation above about 50%
PrPC TRFRET = reduces human prion protein on the cell surface. AID 720596. actives 0.43% (n = 370,000). inhibition, % at 13.8 µM. P04156. cell surface PrPC, TR-FRET read-out; in the data active = inhibition above about 24%; note: 0% = median of the test wells and 100% = reference compound wells
PrP UTR inh = suppresses PrP 5' UTR mRNA reporter expression. cell-based PrP 5' UTR mRNA reporter, plate reader. actives 0.35% (n = 340,000). inhibition, % (no concentration beside the values); in the data active = inhibition above about 52%; note: 0 = median of the neutral control wells
PrPC confirm = cell surface PrPC inhibition, TR-FRET confirmation; AID 743200; shares compounds with PrPC TRFRET; inhibition, % at 13.8 µM; actives 65% (n = 1,500); cell surface PrPC level; in the data active = inhibition above about 25%
LD9 cytotox = kills or reduces viability of LD9 cells in PrPc counter-screen | shares compounds with PrPC TRFRET | LD9 cells cytotoxicity, luminescence viability | inhibition, % at 13.8 µM | actives 29% (n = 1,500) | AID 743201; in the data active = inhibition above about 9.5%
An asterisk follows results filed as active; · = not tested or not shown.

SMILES	BJeLR viability	MazEF act	PrPC TRFRET	PrP UTR inh	PrPC confirm	LD9 cytotox
O=C(NNC(=O)C(c1ccccc1)c1ccccc1)c1ccccn1	20	-3	34*	28	23	43*
O=C(Nc1ccc(OC(F)F)c(Cl)c1)Nc1ccc2c(c1)OCO2	-12	8	29*	-51	22	3
C=C1C(=O)O[C@@H]2[C@H]3O[C@]3(C)CC/C=C(\C)CC[C@@H]12	·	5	5	-13	·	·
CCCCSc1ccc2nc(-c3ccc(C#N)cc3)cn2c1	-7	9	12	-65	·	·
O=C(NN=Cc1ccccc1Cl)C(=O)Nc1cccc(C(F)(F)F)c1	·	·	8	·	·	·
CC(C)C[C@H](NC(=O)c1ccccc1)C(=O)N1CCC[C@H]1C(=O)NCc1ccccc1	·	·	0	·	·	·
CCOC(=O)C1=C[C@@H](C(C)(C)C)N(S(=O)(=O)c2ccc([N+](=O)[O-])cc2)[C@H]1c1ccccc1Cl	·	·	3	·	·	·
N#Cc1c(-c2cccs2)nc(SCc2ccc(Cl)cc2)[nH]c1=O	-7	-18	109*	-24	119*	-7
CC1CC2C(C(O)CC3(C)C2CCC3(O)C(=O)CO)C2(C)C=CC(=O)C=C12 (stereo not drawn)	·	5	-1	-12	·	·
O=C(NCc1cccc(Cl)c1)c1cc(COc2ccc3ncccc3c2)on1	0	0	25*	-15	26*	15*
CCCC(=O)c1ccc(OCc2cn(CC(=O)c3ccc(O)cc3)nn2)cc1	·	5	28*	-14	22	-1
COC(=O)C12C=C3CC(c4ccc(C(F)(F)F)cc4)=C3C(=O)N1Cc1[nH]c3ccccc3c1C2 (stereo not drawn)	·	·	5	·	·	·
CCCNC(=S)NCCN1CCCCC1	-2	14	8	-32	·	·
Cc1c(C(=O)c2ccccc2C(=O)O)sc2ccccc12	6	3	33*	-13	54*	-6
COc1ccc(NC(=O)c2cccc(Oc3ccccc3)c2)cn1	10	8	26*	-26	10	1
CCSc1nc(C2CC2)cc(-c2cccs2)c1C#N	-6	-4	-3	-14	·	·
COc1cc(N/C(=C\C(=O)c2ccccc2)c2ccccc2)ccc1Cl	·	·	20	·	·	·
CCOC(=O)c1c(-c2ccccc2)csc1NC(=O)CSc1nncs1	-12	-9	42*	-4	39*	-1
CCOC(=O)C(C)Sc1nc2c(c(-c3cccs3)c1C#N)CCC2 (stereo not drawn)	-11	-25	65*	-10	76*	-4
Cc1cccc2cc(C#N)c(SCC(=O)Nc3ccccc3N3CCOCC3)nc12	-7	-15	11	1	·	·
COC(=O)C1=C(C)N(Cc2ccccc2C(F)(F)F)C(=NCc2cc(OC)c(OC)c(OC)c2)NC1c1cccc(Cl)c1 (stereo not drawn)	·	·	-1	·	·	·
COc1cccc(CCNS(=O)(=O)c2c(C)n[nH]c2C)c1	·	·	5	·	·	·
O=c1nc(SCc2cccc(C(F)(F)F)c2)nc2ccccn12	4	0	34*	-1	16	-3
N#Cc1ccccc1S(=O)(=O)N1CCN(c2nc(-c3cccs3)nc3ccccc23)CC1	·	·	3	·	·	·
CN1CCCCC(NC(=O)CCl)C1=O (stereo not drawn)	·	·	0	·	·	·
SMILES	BJeLR viability	MazEF act	PrPC TRFRET	PrP UTR inh	PrPC confirm	LD9 cytotox
O=[N+]([O-])c1cccnc1S(=O)(=O)c1ccccc1	-1	6	38*	-15	-7	98*
S=c1nc[nH]c2c1[nH]c1ccccc12	-2	-5	135*	-24	142*	-1
Cc1ccc(OCc2cc(C(=O)NCc3cn4ccccc4n3)no2)cc1C	9	10	43*	-11	39*	-5
Clc1ccc(N/N=C/c2cccnc2)cc1	1	0	25*	-37	17	2
Cc1ccc(S(=O)(=O)Nc2cccc3cccnc23)cc1	2	8	39*	-7	72*	82*
COCCCNC(=O)C[C@H]1C[C@@]2(C(=O)OC)C(=C[C@H](C3CCCC3)O[C@@H]2C)N(Cc2ccc(Cl)cc2Cl)C1=O	·	·	3	·	·	·
COc1cccc2sc3cc(NCCCN4CCOCC4)ccc3c(=O)c12	·	5	72*	-20	95*	-2
O=C(COc1nsnc1N1CCOCC1)Nc1ccc(Cl)cc1	-2	0	26*	-27	8	-3
O=[N+]([O-])c1c(Nc2ccc(O)cc2)cc(Cl)c2nonc12	52*	8	80*	-60	94*	99*
c1ccc(Cn2ccc3ccc(-c4ccc5ccn(Cc6ccc7ccccc7c6)c5c4)cc32)cc1	·	·	2	·	·	·
C=C1C(=O)OC2CC3(C)OC3C3OC3C3=CC(OC3=O)C12 (stereo not drawn)	·	·	93*	·	80*	21*
CCCn1cnnc1CNC(=O)[C@@H](Cc1ccccc1)NC(=O)[C@H]1O[C@@H](n2ccc(=O)[nH]c2=O)[C@H](O)[C@@H]1O	·	·	14	·	·	·
CCCCOCC1CN(CCCC)S(=O)(=O)c2c(Oc3ccc(C)cc3)cccc2O1 (stereo not drawn)	·	·	-3	·	·	·
CCOC(=O)CSc1nc(-c2ccccc2)nc2ccc(F)cc12	-5	10	26*	-6	105*	5
COC(=O)[C@H](CC1(c2cn(S(=O)(=O)CC[Si](C)(C)C)c3ccccc23)C(=O)Nc2ccccc21)NC(=O)OC(C)(C)C (stereo partly drawn)	·	·	47*	·	59*	-1
COc1cc(NC(=O)C2CCCN(S(=O)(=O)c3ccc(Cl)s3)C2)cc(OC)c1 (stereo not drawn)	·	·	5	·	·	·
Cc1cccc(/C=C(\c2nc3ccccc3[nH]2)S(=O)(=O)c2ccccc2)c1	1	-3	25*	-29	17	22*
N=C1C(c2nc3ccccc3s2)=C(O)CN1NC(=O)c1c[nH]c2ccccc12	2	-26	26*	-7	34*	6
O=C1/C(=C/c2ccco2)SC(=S)N1CC1CCCO1 (stereo not drawn)	8	10	-5	-37	·	·
CSc1nnc2c(n1)C[C@H](c1ccccc1)[C@@H](C)[C@@H](C(=O)N1CCCC1)C2	·	·	-3	·	·	·
O=C(NCc1cc(C(F)(F)F)ccc1Cl)c1cccc2c1C(=O)c1ccc(N3CCCCC3)cc1S2(=O)=O	·	-948	-4	-11	·	·
Cc1nnc(NC(=O)CSc2nc(C(C)C)nc3ccccc23)s1	8	4	29*	-16	78*	-4
CC(=O)N(Cc1cc(=O)[nH]c2ccccc12)c1cccc(C)c1	-5	2	24*	-26	30*	-3
COc1cccc(N(C)C(=O)[C@@H](C2CC2)[C@@H](O)c2ccc3ccccc3c2)c1	·	·	1	·	·	·
CCC(NC(=O)CCCN1C(=O)COc2ccc(C)cc21)c1ccccc1 (stereo not drawn)	·	·	-3	·	·	·
O=C(Nc1ccc(F)cc1)OCc1cn(Cc2ccccc2F)nn1	·	·	3	·	·	·
